# miR-21 reporter = qHTS Assay for Modulators of miRNAs and/orActivators of miR-21; HeLa miR-21 FLuc reporter, luciferase, 48 h; Potency, µM (series often up to 38.3 µM), for inactives: top-dose activity change, positive = activation, usual class: activators; 340,000 tested, under 10 active; AID 2288, 2010;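 also: % of control where 0% means no effect; miR-21 action dims this reporter so a rising signal means less miR-21 action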
#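 HeLa cells endogenously expressing miR-21, stably carrying CMV-driven firefly luciferase with a downstream miR-21 binding site, 2000 cells/well. Titrations up to approximately 40 uM, 48 hours; luciferase luminescence read.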
# TCR act = Activators of T cell receptors: qHTS campaign; primary human leukocytes, anti-CD3, IL-2 HTRF, 48 h; Potency, µM (highest dose often 9.22 µM), inactives show top-dose activation of IL-2 secretion, most hits filed as activators; 330,000 tested, under 10 active; also: % of control where 0% means no effect
#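 Human primary leukocytes + a-CD3 beads + cpd, 48 hr; IL-2 in supernatant by HTRF (ex 320nm / em 665nm). No co-stimulatory signal supplied.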
# A549 tox = Nrf2 qHTS screen for inhibitors: counterscreen for cytotoxicity. 0.16% of 390,000 active. A549 ARE-Fluc cells, CellTiter-Fluor viability, 18-24 h. Potency, µM (top dose mostly 46 µM), for inactives: at the top dose activity change, negative = cytotoxicity, hits mostly inhibitors; also: potency is read from the fitted curve at half-maximal effect; % is scaled to controls: 0 for no effect and ±100 for the full control effect
#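 A549 ARE-Fluc cells in 5% FBS OPTI-MEM, 5000 cells/well, rested 2 h then exposed to compounds in concentration-response for 18-24 h at 37 °C. Viability by CellTiter-Fluor fluorescence (Ex 405/Em 525) after 30 min; luciferase luminescence (BugLite, 15 min, RT) read afterwards.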
# ClpP mod = qHTS Assay for Activators of ClpP; 1.9% of 340,000 active; Potency, µM (top dose mostly 57.5 µM), for inactives: at the highest dose activity change, negative = active; AID 651965, 2013; purified B. subtilis ClpP, FRET peptide cleavage, 20 min; active = well fitted falling curve with a large enough effect; inconclusive = small, poorly fitted or top-dose-only effect; inactive = no such curve, though single readings can be large or run the other way; also: potency is read from the fitted curve at half-maximal effect; the source files actives as falling curves though it sought activators and does not explain the sign; nearly all actives have a fitted effect of over 65% in size
# Target sequence (P80244 whole entry, looked up): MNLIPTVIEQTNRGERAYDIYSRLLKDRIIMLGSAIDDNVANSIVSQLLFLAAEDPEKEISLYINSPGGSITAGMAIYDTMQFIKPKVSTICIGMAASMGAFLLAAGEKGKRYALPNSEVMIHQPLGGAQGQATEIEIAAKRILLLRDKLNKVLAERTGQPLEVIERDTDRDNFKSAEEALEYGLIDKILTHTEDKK
#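 ClpP 10 microg/mL final, pH 8 Tris/KCl buffer with BSA, glycerol, Tween-20; compound pinned in; FRET-FV substrate; RT 20 min; Ex320/Em430; ΔFRET vs ADEP 5.8 microM, DMSO, no enzyme.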
# Nrf2 ARE act = qHTS of Nrf2 Activators. AREc32 ARE-luciferase reporter (MCF7-derived line), luminescence, 24 h. 0.31% of 410,000 active. Potency, µM (highest dose often 46.1 µM), for inactives: at the top dose activation, hits mostly activators. AID 624171, 2012; also: potency is read from the fitted curve at half-maximal effect; % of control where 0% means no effect; nearly all actives have a fitted effect of over 65% in size
#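 AREc32 cells carrying an ARE-driven firefly luciferase reporter were seeded at 1000 cells/well in OPTI-MEM with 5% FBS, then exposed to compound for 24 hr at 37 deg C. Luminescence was read with Steady-Glo after 30 min at RT.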
# Nrf2 inh = Nrf2 qHTS screen for inhibitors; Potency, µM (highest dose often 46 µM), inactives show at the highest dose activity change, negative = inhibition, usual class: inhibitors; A549 ARE-Fluc reporter, luciferase luminescence, 18-24 h; 2.1% of 360,000 active; AID 504444, 2011; also: potency is read from the fitted curve at half-maximal effect; % is scaled to controls: 0 for no effect and ±100 for the full control effect; nearly all actives have a fitted effect of over 60% in size
#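 Cells were seeded and rested 2 h, then exposed to compounds for 18-24 h. CellTiter-Fluor was read first as a viability measure. BugLite was added 15 min before the final luminescent read of ARE-luciferase activity in A549 cells.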
# An asterisk follows results filed as active; ? = inconclusive; nt = no result shown; [ ] = remark or other dose. A selection: hits, their analogues and other compounds. The true share with any hit is near 3.7%. Unless noted, calls follow the shape of the dose curve; as a rule, active = well fitted curve in the direction sought with a large enough effect; inconclusive = small, poorly fitted or top-dose-only effect, or another doubt; inactive = no such curve, though single readings can be large; an effect the other way counts as inactive or inconclusive.
SMILES,miR-21 reporter,TCR act,A549 tox,ClpP mod,Nrf2 ARE act,Nrf2 inh
CSc1nnc(-c2ccccc2)c(-c2ccccc2)n1,-9%,3%,-1%,0%,0%,1%
COc1cccc(C(NC(C)=O)c2nc(-c3ccc4c(c3)OCO4)cs2)c1 (stereo unspecified),nt,nt,nt,1%,-1%,nt
O=C(COc1ccc2c3c(c(=O)oc2c1)CCCC3)N1CCN(c2ccc(F)cc2)CC1,1%,-1%,10%,3%,0%,0%
COc1ccc(C(=O)NC2CCN(CC(=O)N3CCCCC3)CC2)cc1,1%,-7%,-7%,nt,-1%,-4%
Cc1nc2cc(NS(=O)(=O)c3cccc4cccnc34)ccc2s1,11%,nt,1%,0%,1%,26µM*
COC(=O)c1cc2n3ccccc3c(C)c(-c3ccccc3)c-2c1C(=O)OC,1%,-1%,-10%,32µM*,0%,-15%
COC(=O)c1ccccc1NC(=O)C(=O)NCC1CCCO1 (stereo unspecified),-19%,11%[46.1 µM],-2%,-2%,2%,-5%
Cc1c(Cl)cccc1NC(=O)CCC(=O)N/N=C/c1ccc[nH]1,-1%,-6%[46.1 µM],?,-3%,0%,18µM*
COc1ccc(-c2ccnc3nc(N4CCOCC4)nn23)cc1,-2%,1%,19%,16µM*,0%,-17%
CC1Cc2ccccc2N1Cc1nc2cc(Cl)ccc2c(=O)[nH]1 (stereo unspecified),0%,-2%,-1%,13µM*,6%,nt
COc1ccccc1NC(=O)C1=C(C)Nc2nc3ccccc3n2C1c1cccc(Br)c1 (stereo unspecified),27%,nt,-5%,?,0%,-18%
Cn1cccc1/C=C1\SC(=Nc2ccccc2)NC1=O,-23%,5%,?,0%,17%,19%
Cc1cccc(NC(=O)CSc2nc(=O)n(Cc3ccccn3)c3c2CCC3)c1C,4%,nt,1%,-13%,0%,nt
O=C1C(Cl)=C(N2CCCCCC2)C(=O)N1c1ccc(Cl)cc1,-2%,nt,-5%,0%,5%,9%
COc1ccccc1-n1c(-c2ccccc2)c[nH]c1=S,1%,-3%,13%,-3%,0%,-1%
COC(=O)c1coc(-c2ccc(C)cc2)c1C(=O)OC,-32%,-54%,7%,-12%,5%,nt
Nc1ccc(-c2cnc(N)c(C(=O)c3cccnc3)n2)cn1,nt,2%,?,-2%,-4%,15µM*
O=C(Cc1ccccc1)NCCCNC(=O)Cc1ccccc1,nt,4%,-1%,28µM*,0%,7%
Cc1noc2ncnc(Oc3ccccc3)c12,-10%,10%,-7%,25µM*,0%,nt
COc1ccc(OC)c(NC(=O)Cc2c(C)n(C(=O)c3ccc(Cl)cc3)c3ccc(OC)cc23)c1,-1%,nt,-12%,-3%,-1%,23µM*
COC(=O)c1cc(OC)c(OC)cc1NC(=O)CC1CCCCC1,-4%,0%,-20%,28µM*,0%,?
COc1ccc(C2C=C3CNS(=O)(=O)C3CC2OC(=O)c2ccc(Cl)cc2)cc1 (stereo unspecified),nt,nt,-2%,nt,nt,?
COC1=C(Nc2ccc(OC)cc2)C(=O)c2ccccc2C1=O,-30%,4%[46.1 µM],5%,9%,-1%,12%
CN(N=Cc1ccccc1O)c1ccc2ccccc2n1,nt,nt,nt,-5%,4.5µM*,nt
O=C(COc1ccc2c(c1)C(=O)CC1(CCCCC1)O2)NCc1ccccc1,2%,3%,-9%,-17%,0%,-29%
SMILES,miR-21 reporter,TCR act,A549 tox,ClpP mod,Nrf2 ARE act,Nrf2 inh
COc1cc2c(cc1OC)C(c1cc3ccc(C)cc3[nH]c1=O)N(C(=O)c1ccco1)CC2 (stereo unspecified),16%,8%,-8%,nt,1%,-7%
O=C1C[C@H]2C=CCc3cccc(c32)CN1Cc1ccc(Cl)cc1,nt,nt,nt,-6%,nt,nt
COc1cc(-c2c(C#N)c(N)nc3c2c(C)nn3-c2ccc(C)c(C)c2)cc(OC)c1OC,6%,-5%,-12%,25µM*,8%,?
CC(C)CCNC(=O)c1ccc2c(c1)NC(=O)C(C(C)C)N2 (stereo unspecified),4%,nt,-2%,-9%,-1%,-15%
CCCNC(=S)Nc1ccc(Cl)cc1C,0%,-6%[46.1 µM],-2%,-2%,1%,0%
CCCn1c(=O)c(C(=O)NCCc2ccc(OC)cc2)c(O)c2ccccc21,-4%,3%,24%,?,-1%,-21%
CC1=C(C(=O)NCc2ccc(Cl)cc2)C2(CCCCCC2)OC1=O,-6%,nt,6%,0%,3%,-19%
Cc1nnc2c3ccccc3c(-c3cccc4ccccc34)nn12,-2%,-4%,-8%,-3%,3%,?
COc1ccc(CN2CCN(S(=O)(=O)c3ccc(NC(C)=O)cc3)CC2)cc1,22%,0%,-12%,-5%,-1%,16µM*
c1ccc(C(c2nnnn2C2CCCC2)N2CCCCCC2)nc1 (stereo unspecified),-1%,-9%,-9%,22µM*,0%,-10%
COc1ccc(C2/C=C\CN(C(=O)C3CCCCC3)C(Cc3ccccc3)C(=O)N2Cc2ccc(F)cc2)cc1 (stereo unspecified),nt,nt,0%,nt,nt,?
CC(=O)C1CCC2C3CCC4=CC(=O)CC[C@]4(C)[C@@]3(F)C(O)C[C@]12C (stereo partly specified),-17%,-2%,-4%,nt,0%,2.9µM*
O=C(NCCN1CCCCC1)c1cc2ccccc2[nH]1,-8%,7%,11%,18µM*,-1%,9%
Cc1cccc(OCC(=O)NCCCNC(=O)c2cccnc2)c1,7%,-1%,3%,nt,-1%,?
O=C(/C=C/c1cccc([N+](=O)[O-])c1)Nc1ccc(NC(=O)c2cccs2)cc1,-8%,4%[46.1 µM],-3%,-1%,-1%,-6%
O=C(CC(Sc1ccccc1)c1cccs1)c1ccco1 (stereo unspecified),-2%,nt,-4%,-16%,18µM*,10%
CCn1nccc1NC(=O)c1csc([C@@H]2C[C@H](O)[C@@H](CO)O2)n1,nt,nt,nt,-3%,0%,nt
c1ccc(Oc2ccc(-c3ccnc4nc(N5CCOCC5)nn34)cc2)cc1,-4%,0%,-9%,nt,3%,?
